Hits are enriched below; roughly 5.2% of the tested compounds scored in any of these assays.
ALR H2O2 inh – human ALR oxidase inhibition via reduced H2O2; P55789; purified ALR, DTT oxidation, H2O2 HRP-luminol luminescence; inhibition, % (test concentration not listed); 290,000 compounds, 3.8% hits; AID 485317;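 active = mean replicate inhibition above about 79%, with every replicate also reaching it, limit read from the data; inconclusive = only one of the two criteria met; inactive = mean below limit and not every replicate reaching it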
Target sequence (P55789 whole entry, looked up): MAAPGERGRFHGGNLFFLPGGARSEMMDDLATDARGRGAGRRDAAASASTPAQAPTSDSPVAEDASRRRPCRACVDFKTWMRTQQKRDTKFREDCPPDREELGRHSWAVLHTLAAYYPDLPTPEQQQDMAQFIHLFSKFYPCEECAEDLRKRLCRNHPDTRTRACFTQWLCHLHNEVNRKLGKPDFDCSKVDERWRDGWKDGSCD
Yeast superoxide – caloric restriction mimetics inhibiting age-related superoxide in yeast; superoxide response (% of plate mean), % at 10 µM; AID 2690; 330,000 compounds, 0.18% hits; S. cerevisiae aged cells, superoxide DHE fluorescence; active compounds read low;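 active = superoxide response under a set limit, about three screen SD below normal, cut at about 65% in these data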;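 also: yeast aged for seven days with compound at 30 °C before DHE staining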
APOBEC3G inh – inhibitors of human APOBEC3G DNA deaminase. recombinant A3G, ssDNA deamination FAM/TAMRA fluorescence. 330,000 compounds, 0.28% hits. inhibition, % at 20 µM. Q9HC16;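 active = inhibition of at least 40% at 20 µM, with no more than 30% in the related APOBEC3A deaminase screen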
PfM18AAP inh-1 – blocks P. falciparum M18 aspartyl aminopeptidase. recombinant PfM18AAP, H-Glu-NHMec fluorogenic cleavage. inhibition, % at 7.35 µM. 290,000 compounds, 1.2% hits. AID 1822;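 active = inhibition above the campaign mean inhibition over all tested compounds plus 3 SD, cut at about 28% in these data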
A3A deaminase – blocks human APOBEC3A ssDNA deamination; inhibition, % at 20 µM; AID 493011; 330,000 compounds, 0.41% hits; recombinant A3A, FAM/TAMRA ssDNA deamination fluorescence; P31941;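 active = at least 40% inhibition at 20 µM here, with at most 30% in a related deaminase screen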
CendR NRP1 mod – modulators of CendR peptide binding to human neuropilin-1; O14786; FAM-RPARPAR peptide binding to NRP-1, fluorescence polarization; inhibition, % at 25 µM; 360,000 compounds, 0.85% hits;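 active = inhibition or corrected inhibition above about 18%, plus a signal ratio from 0.5 to 1.5, limit read from the data, passing the limit was not always enough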
PfM18AAP inh-2 – confirmation of Plasmodium falciparum M18 aspartyl aminopeptidase inhibitors; shares compounds with PfM18AAP inh-1; recombinant PfM18AAP, H-Glu-NHMec fluorogenic cleavage; inhibition, % at 7.35 µM; 2,400 compounds, 28% hits; AID 2170;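 active = mean inhibition over replicate wells above the hit cutoff set for the earlier primary screen, cut at about 29% in these data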
CTSL1 confirm – Cathepsin L (human) inhibition, confirmation; purified cathepsin L1, Z-Leu-Arg-MCA fluorescence; AID 2178; 2,400 tested, under 10 active; inhibition, % at 5.96 µM; shares compounds with PfM18AAP inh-1;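 active = average inhibition across replicates above the hit cutoff set in the earlier primary screen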
Target sequence (P07711 whole entry, looked up): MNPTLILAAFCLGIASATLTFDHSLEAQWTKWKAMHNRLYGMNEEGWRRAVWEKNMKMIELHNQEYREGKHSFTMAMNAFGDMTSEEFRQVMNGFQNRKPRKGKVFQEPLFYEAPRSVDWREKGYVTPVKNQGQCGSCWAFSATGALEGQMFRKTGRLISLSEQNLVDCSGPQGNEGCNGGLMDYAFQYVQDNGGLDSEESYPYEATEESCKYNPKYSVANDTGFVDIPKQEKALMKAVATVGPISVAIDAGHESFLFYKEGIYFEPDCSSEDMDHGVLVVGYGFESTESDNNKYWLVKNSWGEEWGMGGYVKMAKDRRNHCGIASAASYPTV
Hits are given with their value; – = inactive; ? = inconclusive; · = no result given.

SMILES | ALR H2O2 inh | Yeast superoxide | APOBEC3G inh | PfM18AAP inh-1 | A3A deaminase | CendR NRP1 mod | PfM18AAP inh-2 | CTSL1 confirm
O=C(c1ccc(Cl)cc1)c1c[nH]cc1-c1ccccc1 | · | – | – | 36.7 | – | – | – | –
NC(=O)C1(N2CCCCC2)CCN(C(=S)Nc2ccc(F)c(Cl)c2)CC1 | – | – | – | – | – | – | · | ·
O=C1/C(=C/C=C/c2ccco2)SC(=S)N1NS(=O)(=O)c1ccccc1 | ? | – | – | – | – | – | · | ·
CCNC(=S)NNC(=O)c1ccoc1C | – | – | – | 33.1 | – | – | – | –
Cc1ccc(C(=O)NC2CC(C)(C)NC(C)(C)C2)cc1 | – | – | – | – | – | – | · | ·
CCNC(=S)NNC(=O)c1ccc(OC)cc1 | – | – | – | 33.0 | – | – | – | –
O=C(c1ccco1)N1CCN(C23CC4CC(CC(C4)C2)C3)CC1 | – | – | – | – | – | – | · | ·
CC(=O)NNC(=S)NC(=O)c1cccc([N+](=O)[O-])c1 | – | – | – | 47 | – | – | – | –
O=C(CNC(=O)c1cccs1)OCC(=O)c1ccc([N+](=O)[O-])cc1 | ? | – | – | 45.1 | – | – | – | –
CCC(=O)NNc1nc2c(C)c(C)ccc2s1 | – | – | – | 37.4 | – | – | – | –
NS(=O)(=O)c1ccc(NC(=S)N2CCC(Cc3ccccc3)CC2)cc1 | – | – | – | 36.8 | – | – | – | –
CC(/C=N/n1cnnc1)=C\c1ccco1 | · | – | – | 55 | – | – | – | –
CN1CCN(CCCNC(=O)CCN2C(=O)COc3ccccc32)CC1 | – | – | – | – | – | – | · | ·
COc1ccc(NC(=S)NCCN2CCC(C)CC2)cc1Cl | – | – | – | 36.0 | – | – | – | –
O=C(NCC(F)(F)F)c1csc([C@@H]2O[C@H](CO)[C@H](O)[C@H](O)[C@H]2O)n1 | · | · | · | · | · | – | · | ·
CCN1C(=O)/C(=C\c2ccncc2)SC1=Nc1ccc(C)c(C)c1 | – | – | – | – | – | – | · | ·
CC(C)c1ccc(N2C(=O)C(Cl)=C(N3CCOCC3)C2=O)cc1 | – | – | – | 38 | – | – | – | –
Nc1nncn1C(=O)c1ccc(Cl)cc1Cl | – | – | – | 37.1 | – | – | 51.1 | –
O=C(C1=C(O)C(=O)N(CCN2CCOCC2)C1c1ccc(Cl)cc1)c1cc2ccccc2o1 (stereo not given) | – | – | – | – | – | – | · | ·
CCN1CCN(c2cc(N3CCN(C(=O)c4ccco4)CC3)c3c4c(onc24)-c2ccccc2C3=O)CC1 | – | – | – | – | – | – | · | ·
O=C(Cc1ccccc1)NCC(=O)OCC(=O)c1ccc([N+](=O)[O-])cc1 | · | – | – | 39.5 | – | – | – | –
NC(=O)C1(N2CCCCC2)CCN(C(=S)Nc2ccc(S(N)(=O)=O)cc2)CC1 | – | – | – | 32.8 | – | – | – | –
O=C(Nc1ccc(N2CCOCC2)cc1)C1CC(=O)N(c2ccc(Cl)cc2)C1 (stereo not given) | – | – | – | – | – | – | · | ·
CC(=O)Nc1oc(-c2cccc3ccccc23)nc1C#N | – | – | – | · | – | – | · | ·
CC(=O)Nc1ccc(S(=O)(=O)NNc2ccc([N+](=O)[O-])cc2)cc1 | 98 | – | – | 46 | – | – | – | –
SMILES | ALR H2O2 inh | Yeast superoxide | APOBEC3G inh | PfM18AAP inh-1 | A3A deaminase | CendR NRP1 mod | PfM18AAP inh-2 | CTSL1 confirm
COCCCNC(=S)NNC(=O)c1ccoc1C | – | – | – | 32.9 | – | – | – | –
N#Cc1c(NC(=O)CSc2ccccn2)oc(-c2ccccc2)c1-c1ccccc1 | · | – | – | 50 | – | – | – | –
COc1cc(O)c(NC(C)=O)c2nonc12 | – | – | – | 33.0 | – | – | – | –
N#Cc1ccccc1S(=O)(=O)N1CCN(C(=O)c2ccc(-n3cncn3)c([N+](=O)[O-])c2)CC1 | – | – | – | · | – | – | · | ·
CCCc1nc2ccc(NC(C)=O)cc2c(=O)n1Cc1ccc(Cl)cc1 | – | – | – | – | – | – | · | ·
CCCN(C)C[C@@H]1OCCCC[C@@H](C)Oc2ccc(NC(=O)c3ccccc3)cc2C(=O)N([C@H](C)CO)C[C@@H]1C | · | · | · | · | · | – | · | ·
NC(=O)c1ccsc1NC(=O)CCS(=O)(=O)c1ccccc1 | – | – | – | – | – | – | · | ·
CCCS(=O)(=O)NC(=O)C1(C)CCCN(C(=O)c2cccc(C)c2C)C1 (stereo not given) | · | · | · | · | · | – | · | ·
COCCCNC(=S)NNC(=O)c1ccc2c(c1)OCO2 | – | – | – | 35.2 | – | – | – | –
CC(OC(=O)CN1C(=O)NC2(CCCC2)C1=O)C(=O)c1ccc(C(C)(C)C)cc1 (stereo not given) | – | – | – | · | – | – | · | ·
COc1ccc2nc(NCCO)[nH]c2c1 | · | – | – | – | – | – | · | ·
COc1cccc(CNC2CCCC2)c1 | – | – | – | – | – | – | · | ·
O=C(O)C1OC(Oc2cc3oc(-c4ccccc4)cc(=O)c3c(O)c2O)C(O)C(O)C1O (stereo not given) | – | – | – | 44.4 | – | – | – | –
O=C(c1ccc(Cl)cc1Cl)C1(n2cncn2)Oc2ccccc2C1O (stereo not given) | · | – | – | 36 | – | – | – | –
CC/C(CC(=O)C(F)(F)F)=N\NC(=O)/C(C#N)=C/N(C)C | – | – | – | 42.9 | – | – | – | –
O=C(COc1ccc([N+](=O)[O-])cc1)Nn1cnnc1 | – | – | – | 41 | – | – | – | –
COc1cc2c(cc1OC)C(c1cc3cccc(C)c3[nH]c1=O)N(C(=O)c1ccco1)CC2 (stereo not given) | – | – | – | 48.4 | – | – | – | –
Cc1cn([C@H]2C[C@H](O)[C@@H](CCC(=O)NCc3cccc4ccccc34)O2)c(=O)[nH]c1=O | · | · | · | · | · | – | · | ·
COc1ccc(C(=O)NCc2nnc(SCC(=O)Nc3nnc(C)s3)o2)cc1OC | – | – | – | 47 | – | – | – | –
COC(=O)Cc1ccc(O)c(N)c1 | 95.4 | – | – | 54.1 | – | – | 60.9 | –
CCOC(=O)c1cc(C(=O)Nc2sc3c(c2C#N)CCCC3)nn1C | – | – | – | 37.4 | – | – | – | –
CC(C)/C=C(/C(=O)c1ccc(Cl)cc1Cl)n1cncn1 | 97.2 | – | – | 49.3 | – | – | – | –
CCN1CCN(C(=O)CCNC(=O)Cn2cnc3ccccc3c2=O)CC1 | · | – | – | – | – | – | · | ·
CCOCCCNC(=O)CCc1nnc2ccc(N3CCCCC3)nn12 | – | – | – | – | – | – | · | ·
CCN1/C(=C\C(=S)Nc2ccccc2)Sc2ccccc21 | · | – | – | 41 | – | – | – | –

Bioassay records from PubChem BioAssay.
